{
  "source": "the supplement of paper PMC11732987",
  "about": "“Enantioselective OTUD7B fragment discovery through chemoproteomics screening and high-throughput optimisation” (Communications Chemistry, 2025)",
  "assay_in_all_cases": "log2 ratio of Biotin-Ahx-Ub-VS probe labelling (fragment/DMSO); higher = less target engagement (more negative = stronger competition), active = hit call of the paper (q ≤ 0.05, log2 ratio ≤ -1)",
  "settings_in_all_cases": "compound concentration: 200 uM; treatment time: 3 h",
  "key": {"USP9X": {"target": "USP9X (UniProt Q93008)", "sequence (Q93008 whole entry, the tested form may be a part)": "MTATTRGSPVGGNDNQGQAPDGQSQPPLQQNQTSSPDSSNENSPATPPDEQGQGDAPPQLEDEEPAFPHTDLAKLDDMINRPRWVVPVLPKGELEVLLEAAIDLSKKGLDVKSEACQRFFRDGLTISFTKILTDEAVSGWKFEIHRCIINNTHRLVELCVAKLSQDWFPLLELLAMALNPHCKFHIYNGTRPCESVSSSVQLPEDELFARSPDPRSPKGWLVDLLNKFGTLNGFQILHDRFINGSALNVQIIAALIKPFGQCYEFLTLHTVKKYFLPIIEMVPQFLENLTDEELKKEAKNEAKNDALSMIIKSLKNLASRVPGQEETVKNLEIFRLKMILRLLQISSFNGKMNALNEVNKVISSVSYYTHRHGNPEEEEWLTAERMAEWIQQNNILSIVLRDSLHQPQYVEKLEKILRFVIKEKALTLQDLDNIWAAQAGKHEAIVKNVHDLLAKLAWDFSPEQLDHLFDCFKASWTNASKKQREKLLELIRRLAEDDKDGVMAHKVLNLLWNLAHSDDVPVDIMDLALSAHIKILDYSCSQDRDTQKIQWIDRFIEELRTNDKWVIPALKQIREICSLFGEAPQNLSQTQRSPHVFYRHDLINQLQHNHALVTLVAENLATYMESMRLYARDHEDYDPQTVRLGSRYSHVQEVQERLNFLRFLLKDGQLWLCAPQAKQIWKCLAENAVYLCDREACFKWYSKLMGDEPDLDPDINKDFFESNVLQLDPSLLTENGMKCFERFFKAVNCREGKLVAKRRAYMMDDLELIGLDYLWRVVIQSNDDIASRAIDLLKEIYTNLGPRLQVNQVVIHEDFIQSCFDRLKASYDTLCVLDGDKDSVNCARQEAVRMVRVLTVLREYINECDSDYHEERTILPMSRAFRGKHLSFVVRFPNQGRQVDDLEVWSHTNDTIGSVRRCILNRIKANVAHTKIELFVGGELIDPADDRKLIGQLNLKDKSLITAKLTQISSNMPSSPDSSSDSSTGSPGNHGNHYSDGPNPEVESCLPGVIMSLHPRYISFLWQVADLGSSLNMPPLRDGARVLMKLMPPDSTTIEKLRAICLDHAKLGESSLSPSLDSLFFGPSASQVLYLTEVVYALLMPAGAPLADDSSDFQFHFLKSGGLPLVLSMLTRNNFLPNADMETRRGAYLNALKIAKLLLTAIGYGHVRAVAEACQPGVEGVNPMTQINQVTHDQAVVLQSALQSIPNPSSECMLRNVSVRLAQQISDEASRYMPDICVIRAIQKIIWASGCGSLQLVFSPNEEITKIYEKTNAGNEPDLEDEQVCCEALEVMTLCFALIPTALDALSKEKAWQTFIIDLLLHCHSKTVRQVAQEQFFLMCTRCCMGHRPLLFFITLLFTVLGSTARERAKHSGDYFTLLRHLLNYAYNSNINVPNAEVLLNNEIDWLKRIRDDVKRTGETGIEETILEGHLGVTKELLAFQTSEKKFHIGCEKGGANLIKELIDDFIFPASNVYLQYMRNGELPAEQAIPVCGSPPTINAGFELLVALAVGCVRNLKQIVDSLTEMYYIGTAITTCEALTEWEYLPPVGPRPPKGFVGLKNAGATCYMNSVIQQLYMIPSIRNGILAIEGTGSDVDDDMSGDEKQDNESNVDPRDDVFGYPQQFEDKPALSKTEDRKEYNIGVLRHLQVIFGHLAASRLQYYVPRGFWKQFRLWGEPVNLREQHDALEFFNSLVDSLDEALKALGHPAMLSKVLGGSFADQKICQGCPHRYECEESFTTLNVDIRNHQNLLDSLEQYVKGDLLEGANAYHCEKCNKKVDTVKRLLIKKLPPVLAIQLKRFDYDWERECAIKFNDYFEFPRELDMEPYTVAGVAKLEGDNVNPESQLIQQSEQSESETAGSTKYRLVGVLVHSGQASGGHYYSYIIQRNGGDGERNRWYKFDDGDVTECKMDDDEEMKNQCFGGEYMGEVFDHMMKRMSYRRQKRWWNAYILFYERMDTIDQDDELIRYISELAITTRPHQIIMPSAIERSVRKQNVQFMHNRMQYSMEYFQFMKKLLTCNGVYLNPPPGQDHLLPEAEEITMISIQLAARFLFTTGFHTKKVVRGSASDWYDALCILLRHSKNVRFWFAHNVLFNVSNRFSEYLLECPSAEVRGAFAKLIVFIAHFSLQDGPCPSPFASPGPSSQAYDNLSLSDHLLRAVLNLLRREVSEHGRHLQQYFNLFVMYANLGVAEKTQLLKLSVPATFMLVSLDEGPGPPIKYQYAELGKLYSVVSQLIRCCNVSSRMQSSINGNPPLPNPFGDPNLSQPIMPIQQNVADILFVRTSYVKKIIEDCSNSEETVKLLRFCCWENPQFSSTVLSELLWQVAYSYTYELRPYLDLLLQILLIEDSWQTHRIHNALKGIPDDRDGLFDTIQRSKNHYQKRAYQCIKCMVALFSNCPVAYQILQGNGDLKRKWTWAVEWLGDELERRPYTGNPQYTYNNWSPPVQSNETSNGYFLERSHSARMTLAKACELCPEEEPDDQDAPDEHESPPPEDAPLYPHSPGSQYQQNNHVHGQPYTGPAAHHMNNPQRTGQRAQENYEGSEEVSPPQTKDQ", "in_short": "(§1)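 Fragment (200 µM) or vehicle was incubated for 3 h with triplicate HEK293T lysate samples of 495 µg, which were then treated with Biotin-Ahx-Ub-VS at 0.5 µM final for 1 h. Labelled DUBs were enriched on NeutrAvidin, digested with LysC and trypsin, and analysed by diaPASEF LC-MS/MS. Values are average log2 fragment/vehicle ratios from an unpaired t-test on global-median-normalised Spectronaut label-free quantities, using proteins with ≥2 unique peptides.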"}, "UniProt O00487": {"target": "UniProt O00487", "sequence (O00487 whole entry)": "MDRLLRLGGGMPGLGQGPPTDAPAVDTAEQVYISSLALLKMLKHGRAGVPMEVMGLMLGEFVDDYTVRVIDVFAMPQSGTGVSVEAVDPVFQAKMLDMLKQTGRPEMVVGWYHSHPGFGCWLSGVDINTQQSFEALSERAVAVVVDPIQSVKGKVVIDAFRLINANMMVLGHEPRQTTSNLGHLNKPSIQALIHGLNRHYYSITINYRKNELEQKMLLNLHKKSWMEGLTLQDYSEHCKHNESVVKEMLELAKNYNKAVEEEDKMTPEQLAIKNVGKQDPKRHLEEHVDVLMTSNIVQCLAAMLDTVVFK", "in_short": "as §1"}, "UniProt O00507": {"target": "UniProt O00507", "in_short": "as §1"}, "UniProt P51784": {"target": "UniProt P51784", "sequence (P51784 whole entry)": "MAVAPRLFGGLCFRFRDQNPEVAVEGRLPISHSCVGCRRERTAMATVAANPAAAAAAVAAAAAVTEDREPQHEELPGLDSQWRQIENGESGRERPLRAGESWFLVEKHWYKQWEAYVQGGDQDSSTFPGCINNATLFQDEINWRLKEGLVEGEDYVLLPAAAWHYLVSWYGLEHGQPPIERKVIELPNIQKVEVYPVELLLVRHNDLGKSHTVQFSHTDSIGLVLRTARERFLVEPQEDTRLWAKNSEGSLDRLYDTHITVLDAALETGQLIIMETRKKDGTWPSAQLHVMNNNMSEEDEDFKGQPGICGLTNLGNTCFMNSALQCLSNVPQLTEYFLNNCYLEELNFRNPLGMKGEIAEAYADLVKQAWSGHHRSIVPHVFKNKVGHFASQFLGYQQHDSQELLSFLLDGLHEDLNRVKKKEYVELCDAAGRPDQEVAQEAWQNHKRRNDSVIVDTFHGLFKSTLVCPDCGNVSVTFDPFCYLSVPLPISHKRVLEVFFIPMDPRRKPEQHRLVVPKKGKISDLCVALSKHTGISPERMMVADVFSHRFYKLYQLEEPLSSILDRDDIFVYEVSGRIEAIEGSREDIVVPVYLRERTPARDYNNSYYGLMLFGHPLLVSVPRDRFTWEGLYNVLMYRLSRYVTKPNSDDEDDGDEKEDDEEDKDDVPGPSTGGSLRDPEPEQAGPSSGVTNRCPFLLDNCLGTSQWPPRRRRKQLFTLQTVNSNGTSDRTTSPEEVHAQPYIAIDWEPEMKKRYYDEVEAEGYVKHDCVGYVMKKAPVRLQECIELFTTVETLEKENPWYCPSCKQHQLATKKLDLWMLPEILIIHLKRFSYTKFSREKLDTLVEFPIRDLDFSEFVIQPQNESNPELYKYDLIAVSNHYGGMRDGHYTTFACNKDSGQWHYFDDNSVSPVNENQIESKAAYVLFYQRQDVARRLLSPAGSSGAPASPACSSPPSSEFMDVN", "in_short": "as §1"}, "UniProt Q5T2D3": {"target": "T1, UniProt Q5T2D3", "T1 sequence (whole entry)": "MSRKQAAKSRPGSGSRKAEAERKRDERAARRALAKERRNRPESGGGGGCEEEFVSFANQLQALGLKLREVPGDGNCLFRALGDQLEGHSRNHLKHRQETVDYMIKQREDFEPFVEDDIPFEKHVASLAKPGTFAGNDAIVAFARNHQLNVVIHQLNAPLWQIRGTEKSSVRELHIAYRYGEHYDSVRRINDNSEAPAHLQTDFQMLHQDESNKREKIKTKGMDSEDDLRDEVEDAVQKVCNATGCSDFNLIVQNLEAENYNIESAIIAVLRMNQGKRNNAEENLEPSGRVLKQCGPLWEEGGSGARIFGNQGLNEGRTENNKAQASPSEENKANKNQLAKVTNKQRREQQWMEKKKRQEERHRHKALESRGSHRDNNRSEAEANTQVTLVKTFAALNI", "in_short": "as §1"}, "UniProt Q8TE49": {"target": "T2, UniProt Q8TE49", "T2 sequence (whole entry)": "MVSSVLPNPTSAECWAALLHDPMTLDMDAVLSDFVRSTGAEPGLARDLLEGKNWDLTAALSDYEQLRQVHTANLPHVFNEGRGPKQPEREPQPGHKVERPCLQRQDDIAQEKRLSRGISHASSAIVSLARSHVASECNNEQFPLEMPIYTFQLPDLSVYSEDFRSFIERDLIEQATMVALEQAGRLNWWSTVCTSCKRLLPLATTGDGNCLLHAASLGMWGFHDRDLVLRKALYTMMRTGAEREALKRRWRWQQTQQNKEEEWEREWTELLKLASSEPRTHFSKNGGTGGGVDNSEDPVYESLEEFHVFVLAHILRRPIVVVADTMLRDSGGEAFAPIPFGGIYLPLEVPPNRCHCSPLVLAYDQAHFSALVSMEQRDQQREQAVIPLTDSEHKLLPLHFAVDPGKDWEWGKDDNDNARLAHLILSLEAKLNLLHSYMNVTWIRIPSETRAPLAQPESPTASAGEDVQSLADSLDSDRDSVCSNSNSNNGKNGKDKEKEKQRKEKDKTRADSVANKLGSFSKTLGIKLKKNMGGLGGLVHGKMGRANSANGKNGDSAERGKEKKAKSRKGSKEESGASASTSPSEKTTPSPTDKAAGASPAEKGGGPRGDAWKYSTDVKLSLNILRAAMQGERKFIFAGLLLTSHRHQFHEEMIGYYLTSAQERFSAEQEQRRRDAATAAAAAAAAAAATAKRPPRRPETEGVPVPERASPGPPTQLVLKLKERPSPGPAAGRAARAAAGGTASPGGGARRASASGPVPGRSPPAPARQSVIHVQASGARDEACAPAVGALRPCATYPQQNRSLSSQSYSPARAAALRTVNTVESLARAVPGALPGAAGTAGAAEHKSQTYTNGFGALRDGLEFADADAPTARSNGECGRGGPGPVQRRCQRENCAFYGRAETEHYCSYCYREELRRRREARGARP", "in_short": "as §1"}, "UniProt Q9P2H5": {"target": "T3, UniProt Q9P2H5", "T3 sequence (whole entry)": "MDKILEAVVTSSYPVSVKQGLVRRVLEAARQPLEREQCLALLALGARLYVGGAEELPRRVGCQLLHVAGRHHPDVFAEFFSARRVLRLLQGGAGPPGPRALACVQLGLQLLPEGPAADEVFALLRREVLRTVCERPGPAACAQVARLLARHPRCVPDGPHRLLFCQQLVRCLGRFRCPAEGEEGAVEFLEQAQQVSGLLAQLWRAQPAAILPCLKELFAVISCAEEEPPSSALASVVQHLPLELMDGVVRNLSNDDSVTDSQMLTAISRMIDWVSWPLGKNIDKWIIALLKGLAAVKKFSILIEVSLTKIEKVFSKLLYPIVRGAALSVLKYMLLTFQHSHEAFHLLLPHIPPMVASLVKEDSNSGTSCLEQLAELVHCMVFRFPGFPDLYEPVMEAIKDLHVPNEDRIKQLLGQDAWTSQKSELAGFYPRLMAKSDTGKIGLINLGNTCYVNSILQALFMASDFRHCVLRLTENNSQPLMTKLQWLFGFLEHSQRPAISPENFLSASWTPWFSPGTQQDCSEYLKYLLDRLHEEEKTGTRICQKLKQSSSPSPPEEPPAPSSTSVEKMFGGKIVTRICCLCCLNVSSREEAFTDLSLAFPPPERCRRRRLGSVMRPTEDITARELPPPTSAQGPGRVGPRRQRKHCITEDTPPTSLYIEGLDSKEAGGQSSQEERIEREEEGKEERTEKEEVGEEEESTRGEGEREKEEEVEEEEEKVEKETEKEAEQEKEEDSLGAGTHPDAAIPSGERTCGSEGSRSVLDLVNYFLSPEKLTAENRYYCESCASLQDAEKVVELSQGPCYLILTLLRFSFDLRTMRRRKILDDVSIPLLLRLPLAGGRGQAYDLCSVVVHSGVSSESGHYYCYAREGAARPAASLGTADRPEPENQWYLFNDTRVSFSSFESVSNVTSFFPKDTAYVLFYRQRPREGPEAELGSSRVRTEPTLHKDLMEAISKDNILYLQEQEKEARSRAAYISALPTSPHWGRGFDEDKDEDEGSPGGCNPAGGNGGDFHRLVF", "in_short": "as §1"}, "UniProt Q9UGI0": {"target": "T4, UniProt Q9UGI0", "T4 sequence (whole entry)": "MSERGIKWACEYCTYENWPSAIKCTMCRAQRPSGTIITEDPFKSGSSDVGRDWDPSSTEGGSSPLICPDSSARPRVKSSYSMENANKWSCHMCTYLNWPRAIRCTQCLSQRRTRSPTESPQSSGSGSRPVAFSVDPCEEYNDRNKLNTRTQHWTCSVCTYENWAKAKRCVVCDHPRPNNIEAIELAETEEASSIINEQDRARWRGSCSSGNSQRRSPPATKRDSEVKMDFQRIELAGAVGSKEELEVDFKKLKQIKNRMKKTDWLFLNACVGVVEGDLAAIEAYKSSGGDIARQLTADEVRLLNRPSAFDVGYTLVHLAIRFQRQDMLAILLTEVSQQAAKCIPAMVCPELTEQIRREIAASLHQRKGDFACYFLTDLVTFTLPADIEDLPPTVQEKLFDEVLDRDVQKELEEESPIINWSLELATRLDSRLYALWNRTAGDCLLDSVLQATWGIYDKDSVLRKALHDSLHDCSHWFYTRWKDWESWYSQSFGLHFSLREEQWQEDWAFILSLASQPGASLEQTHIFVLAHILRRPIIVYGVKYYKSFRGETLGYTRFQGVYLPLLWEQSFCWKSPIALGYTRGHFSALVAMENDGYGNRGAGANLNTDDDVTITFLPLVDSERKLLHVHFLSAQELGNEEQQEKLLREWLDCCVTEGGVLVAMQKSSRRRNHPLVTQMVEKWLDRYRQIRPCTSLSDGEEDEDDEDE", "in_short": "as §1"}, "YOD1": {"target": "T5, YOD1 (UniProt Q5VVQ6)", "T5 sequence (whole entry)": "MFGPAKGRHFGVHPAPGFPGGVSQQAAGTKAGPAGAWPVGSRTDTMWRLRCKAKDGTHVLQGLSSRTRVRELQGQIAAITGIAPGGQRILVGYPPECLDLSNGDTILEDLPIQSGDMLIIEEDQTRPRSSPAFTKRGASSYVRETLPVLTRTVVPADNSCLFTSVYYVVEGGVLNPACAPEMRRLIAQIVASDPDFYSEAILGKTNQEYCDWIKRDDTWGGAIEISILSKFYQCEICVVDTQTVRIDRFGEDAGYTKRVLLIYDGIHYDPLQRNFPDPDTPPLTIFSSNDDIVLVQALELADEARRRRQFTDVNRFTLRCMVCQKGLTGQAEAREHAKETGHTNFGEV", "in_short": "as §1"}},
  "note": "Unmarked numbers belong to inactive results.",
  "data": [
    {"smiles": "Cc1ccc(CN(CCO)C(=O)CCl)cc1", "values": [
      {"measurement": "log2 ratio of Biotin-Ahx-Ub-VS probe labelling", "setting": "USP9X", "result": -0.526},
      {"measurement": "log2 ratio of Biotin-Ahx-Ub-VS probe labelling", "setting": "UniProt O00487", "result": -0.0465},
      {"measurement": "log2 ratio of Biotin-Ahx-Ub-VS probe labelling", "setting": "UniProt O00507", "result": -0.468},
      {"measurement": "log2 ratio of Biotin-Ahx-Ub-VS probe labelling", "setting": "UniProt P51784", "result": -0.204},
      {"measurement": "log2 ratio of Biotin-Ahx-Ub-VS probe labelling", "setting": "UniProt Q5T2D3", "result": -0.439},
      {"measurement": "log2 ratio of Biotin-Ahx-Ub-VS probe labelling", "setting": "UniProt Q8TE49", "result": -0.837},
      {"measurement": "log2 ratio of Biotin-Ahx-Ub-VS probe labelling", "setting": "UniProt Q9P2H5", "result": -0.351},
      {"measurement": "log2 ratio of Biotin-Ahx-Ub-VS probe labelling", "setting": "UniProt Q9UGI0", "result": "-1.16 (active)"},
      {"measurement": "log2 ratio of Biotin-Ahx-Ub-VS probe labelling", "setting": "YOD1", "result": -0.163}
    ]}
  ]
}
